High-throughput results deposited in PubChem by National Center for Advancing Translational Sciences (NCATS).
A selection: hits, their analogues and other compounds. The true share with any hit is near 12%.
AMA1-RON2 inh – AMA1-RON2 (P. falciparum) interaction inhibition; AlphaScreen AMA1-biotinylated RON2 peptide binding; Potency, µM (top dose mostly 58.2 µM), actives largely listed as inhibitors; 360,000 tested, 0.2% active; AID 720542; note: nearly all actives have a fitted effect of over 45% in size
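AMA1 (3D7) with his tag at 25 nM final met compounds first, then biotinylated RON2 peptide at 25 nM; detection used donor plus acceptor beads, 10 µg/mL apiece, read by AlphaScreen after 30 min at room temperature.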
Pf growth 96h – P. falciparum growth inhibition at 96 hours; P. falciparum luciferase reporter growth, 96 h; Potency, µM (doses to about 28.7 µM), hits mostly inhibitors; 320,000 tested, 6.9% active
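Luminescence readout: decreased luciferase signal marks inhibited growth of reporter-expressing P. falciparum in infected red cells (2% hematocrit, 0.05% parasitemia final), exposed to compound two generations (96 h, 37 C, 5% CO2).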
Pf growth 48h – inhibits P. falciparum growth in the first generation, 48 h; Potency, µM (highest dose often 28.7 µM), hits mostly inhibitors; P. falciparum luciferase growth in erythrocytes, 48 h; 310,000 tested, 5.9% active; AID 504832
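Here the parasites carry a stable luciferase gene and grow inside erythrocytes in Albumax-based RPMI medium with compound for one erythrocytic cycle. Activity is scored as loss of luminescent signal.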
SARS PLpro yeast – SARS-CoV PLP inhibition in yeast; S. cerevisiae expressing SARS-CoV PLpro, growth rescue; AID 485353; 330,000 tested, 0.19% active; Potency, µM (doses to about 32.9 µM), hits mostly activators; calls by dose curve; note: nearly all actives have a fitted effect of over 55% in size
HCV inhibitor – HCV inhibition | Potency, µM (top dose mostly 41.8 µM), usual class: inhibitors | 340,000 tested, 3.4% active | Huh7.5.1 HCVcc-Cre infection, luciferase reporter, 44 h
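Seed cells (1,000/well) for 4 h; treat with compound and infect with HCVcc-Cre, moi about 0.5. Incubate 44 h, then detect luciferase activity.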
NS1 inh – blocks influenza NS1 protein function; Potency, µM (titrated, usually from 46.1 µM); 270,000 tested, 0.4% active; AID 2326; calls by dose curve; note: actives are rising curves; nearly all actives have a fitted effect of over 50% in size
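Read-out: OD600 growth recovery of NS1-expressing budding yeast. Cells grown overnight at 30C in -URA glucose medium, washed, resuspended and diluted 1:100 in 2% galactose assay medium, pH 6.0. Same strain lacking NS1 served as positive control.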
Hits are given with their value; - = inactive; ? = inconclusive; . = not tested or not shown; [ ] = dose if it differs, or a comment. Unless noted, calls come from the whole dose curve; as a rule, active = well fitted curve in the direction sought with a large enough effect; inconclusive = small, poorly fitted or top-dose-only effect, or another doubt; inactive = no such curve, though single readings can be large; an effect the other way counts as inactive or inconclusive.

SMILES	AMA1-RON2 inh	Pf growth 96h	Pf growth 48h	SARS PLpro yeast	HCV inhibitor	NS1 inh
CC1Cc2cc(S(=O)(=O)N3CCC(C(=O)NCc4ccco4)CC3)ccc2N1C(=O)C1CCC1 (stereo not given)	-	?	9.3µM	-	?	-
c1cc(Nc2ncnc3sccc23)cc(-c2nnc3n2CCCCC3)c1	-	?	?	-	10µM	-
COc1ccccc1C(=O)COC(=O)c1cc([N+](=O)[O-])ccc1N1CCOCC1	-	?	4.7µM	-	?	.
CCC(NC(=O)NC1=NCCS1)(C(F)(F)F)C(F)(F)F	-	0.21µM	-	-	-	-
CCOc1ccccc1NC(=O)Nc1cccc(S(N)(=O)=O)c1	-	-	-	-	32µM	-
CN(CC(=O)Nc1cccc(F)c1)C(=O)C1CCC(C(=O)N(C)CC(=O)Nc2cccc(F)c2)CC1 (stereo not given)	-	.	.	.	-	.
Cc1ccnc(N/C=C(\C#N)c2nc(-c3cccc(Br)c3)cs2)c1	-	2.9µM	12µM	-	?	-
CCc1ccccc1NC(=O)CN(C)C(=O)CSc1nn(-c2ccc(F)cc2)c(=S)s1	-	?	-	-	?	-
CCOc1ccc(C(C)=O)cc1COC(=O)C1=COCCO1	-	?	?	-	10µM	-
CCOC(=O)c1cnc2ccccc2c1NCCO	-	?	-	-	-	-
CN(c1ccccc1)S(=O)(=O)c1cccc(NC(=O)c2cc(=O)c3ccccc3o2)c1	-	10.4µM	?	-	11.2µM	.
O=C(c1cc(-c2ccncc2)nc2ccccc12)N1CCN(c2ccccc2O)CC1	-	4.7µM	12µM	-	-	-
O=C(CCNC(=O)C1CCN(S(=O)(=O)c2ccc(F)cc2)CC1)NC1CC1	-	-	-	-	-	-
CCCC(=O)C1=C(O)C(C(=O)OC)C(C)(C)CC1=Nc1cccc([N+](=O)[O-])c1 (stereo not given)	-	-	?	-	-	-
Cc1cc(C)cc(OCC(=O)OCC(=O)NC2CC2)c1	-	.	.	-	-	.
CC(=O)Nc1ccc(C(=O)COC(=O)C2CC2C)c(F)c1 (stereo not given)	-	-	-	-	13µM	.
O=C(NCc1cnn(-c2ccccc2)c1)C1CCC(=O)N(C2CC2)C1 (stereo not given)	-	5.22µM	-	-	-	-
CC(C)(C)c1ccc(/C=N/NC(=S)NCc2ccccc2)cc1	-	-	?	-	-	-
COC(=O)c1nn(Cc2ccccc2)c(=O)c2ccccc12	-	-	-	-	-	-
O=P(O)(O)OP(=O)(O)OP(=O)(O)O	.	-	-	.	.	.
CCOc1ccc(C(C)NC(=S)NC2CCCCC2)cc1OCC (stereo not given)	-	?	0.083µM	-	?	.
Cc1ccc(S(=O)(=O)N2CCCC2CNC(=O)C(=O)NCCN2CCOCC2)cc1 (stereo not given)	-	-	-	-	-	.
CN1CN(C)c2cccc3cccc1c23	-	4.15µM	?	-	-	-
CCOc1ccc(N(CC(=O)Nc2ccc(OC)cc2)C2=NC3CS(=O)(=O)CC3S2)cc1 (stereo not given)	-	13µM	-	-	-	-
CC(C)(C)CC(C)(C)c1ccc(O)c(Cc2ccc(Cl)cc2Cl)c1	-	3µM	1.9µM	.	-	.
SMILES	AMA1-RON2 inh	Pf growth 96h	Pf growth 48h	SARS PLpro yeast	HCV inhibitor	NS1 inh
CCOC(=O)c1ccc(NC(=O)CCc2nc(-c3ccc(C)cc3)no2)cc1	-	3.7µM	?	-	8.9µM	-
CCCCOc1ccccc1C1NC(=O)NC(C)=C1C(=O)OCc1ccco1 (stereo not given)	-	?	9.3µM	-	-	-
Cc1cc(OCC(=O)Nc2ccncc2)ccc1Cl	-	?	-	-	?	-
Cc1cccc(OCC(=O)NCc2ccccc2)c1	-	9.3µM	-	-	-	-
O=C(C[n+]1cc(Br)cc(Br)c1)c1ccc(-c2ccccc2)cc1	-	?	.	-	-	-
Cc1ccc(C)c(N2CCN(C(=O)CN(C)S(=O)(=O)c3ccc4c(c3)CCC(=O)N4)CC2)c1	-	2.3µM	.	-	-	-
